# Experimental data taken from the supplement of paper PMC7411640.
# Where a name gives a salt, the structure may show the parent alone.
# System: MDA-MB-468
# Test: phospho-S6 immunofluorescence (DAPI-normalised), per-plate z-score; higher = higher phospho-S6 signal (less pathway suppression)
# Details: 24 h
# Method: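 GPCR-targeted compound library (MedChemExpress HY-L006) tested on MDA-MB-468 PTEN-null TNBC cells in 384-well plates at 0.1, 1 or 10 uM, combined with vehicle, GDC0941 450 nM or lapatinib 1 uM, for 24 h. Phospho-S6 (S240/244) immunofluorescence normalised to DAPI and expressed as a per-plate z-score; values are the mean of biological triplicates.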
SMILES,phospho-S6 immunofluorescence (z-score) (co-treatment: GDC0941 450 nM),phospho-S6 immunofluorescence (z-score) (co-treatment: lapatinib 1 uM),phospho-S6 immunofluorescence (z-score) (co-treatment: vehicle)
O=C1NCCN1CCN1CCC(c2cn(-c3ccc(F)cc3)c3ccc(Cl)cc23)CC1 [Sertindole] (compound 10 µM),-4.7,-6.25,-4.35
CC(C)NCC(O)c1ccc(O)c(O)c1 (centres undefined) [Isoprenaline (hydrochloride)] (compound 10 µM),0.63,2.74,1.65
C[C@H](NC(=O)CNC(=O)c1cccc(Cl)c1)c1ccccc1 (compound 10 µM),0.04,0.45,0.46
CC(=O)OCC(=O)NCCCOc1cccc(CN2CCCCC2)c1 [Roxatidine (Acetate Hydrochloride)] (compound 10 µM),0.24,0.32,0.91
N#Cc1ccc2[nH]cc(CCCCN3CCN(c4ccc5oc(C(N)=O)cc5c4)CC3)c2c1 [Vilazodone (Hydrochloride)] (compound 10 µM),-0.01,-0.76,0.65
CC(=O)OCC(=O)[C@@]1(O)CC[C@H]2[C@@H]3CCC4=CC(=O)CC[C@]4(C)[C@H]3[C@@H](O)C[C@@]21C [Hydrocortisone (acetate)] (compound 10 µM),-0.25,1.4,-0.24
Cc1nccn1CCC(C(N)=O)(c1ccccc1)c1ccccc1 [Imidafenacin] (compound 10 µM),-0.05,0.38,0.28
C[C@]12CCC(=O)C=C1CC[C@@H]1[C@@H]2C(=O)C[C@@]2(C)[C@H]1CC[C@]2(O)C(=O)CO [Cortisone] (compound 10 µM),0.47,0.58,1.14
COc1cc(C(=O)NCc2ccc(OCCN(C)C)cc2)cc(OC)c1OC [Trimethobenzamide hydrochloride] (compound 10 µM),0.29,1.09,0.51
CCc1nc2c(C)nc(C)cc2n1-c1ccc(CCNC(=O)NS(=O)(=O)c2ccc(C)cc2)cc1 [Grapiprant] (compound 10 µM),-0.05,-0.15,-0.51
CCCCC(=O)N(Cc1ccc(-c2ccccc2-c2nnn[nH]2)cc1)[C@H](C(=O)O)C(C)C.CCOC(=O)[C@H](C)C[C@@H](Cc1ccc(-c2ccccc2)cc1)NC(=O)CCC(=O)O (compound 10 µM),0.23,0.37,0.21
C[C@@](N)(C(=O)O)c1ccc(C(=O)O)cc1 (compound 10 µM),0.93,1,0.17
CC(=O)OCC(=O)[C@@]12OC(C)(C)O[C@@H]1C[C@H]1[C@@H]3C[C@H](F)C4=CC(=O)C=C[C@]4(C)[C@@]3(F)[C@@H](O)C[C@@]12C [Fluocinonide] (compound 10 µM),-0.28,0.59,0.62
C[C@H](Nc1cc(NS(=O)(=O)N2CCC2)nc(SCc2cccc(F)c2F)n1)[C@@H](O)CO (compound 10 µM),-1.17,-0.3,-0.77
CCCN[C@H]1CCc2nc(N)sc2C1 [Pramipexole (dihydrochloride)] (compound 10 µM),0.87,0.31,0.17
CN1Cc2c(N)cccc2C(c2ccccc2)C1 (centres undefined) [Nomifensine (maleate)] (compound 10 µM),-0.09,-0.69,-0.17
CN1CCN(CC(=O)N2c3ccccc3C(=O)Nc3cccnc32)CC1 [Pirenzepine (dihydrochloride)] (compound 10 µM),1.51,1.09,0.23
Cc1nc2c([nH]1)-c1ccccc1N(C(=O)c1ccc(NC(=O)c3ccccc3-c3ccccc3)cc1)CC2 [Conivaptan (hydrochloride)] (compound 10 µM),0.65,0.52,0.94
COc1ccc(S(=O)(=O)Nc2c(C)cc(C)cc2C)cc1 (compound 10 µM),0.04,-0.37,-1.05
Cc1nn(C)c2c1C(c1ccc(C(F)(F)F)cc1)C(C#N)=C(N)O2 (centres undefined) (compound 10 µM),-1.17,2.28,2.57
COc1cccc(-c2c(C)n(Cc3c(F)cccc3C(F)(F)F)c(=O)n(C[C@H](NCCCC(=O)O)c3ccccc3)c2=O)c1F [Elagolix] (compound 10 µM),0.62,-0.03,0.51
CCCc1nc(C(C)(C)O)c(C(=O)O)n1Cc1ccc(-c2ccccc2-c2nnn[nH]2)cc1 [Olmesartan] (compound 10 µM),0.13,0.28,-0.82
CC(C)c1noc(N2CCC(COc3ccc(-c4ccc(S(C)(=O)=O)cc4)nc3)CC2)n1 (compound 10 µM),-2.9,-4.91,-6.22
CC1(C)O[C@@H]2C[C@H]3[C@@H]4CCC5=CC(=O)C=C[C@]5(C)[C@H]4[C@@H](O)C[C@]3(C)[C@]2(C(=O)CO)O1 [Desonide] (compound 10 µM),-0.1,0.54,1.16

SMILES,phospho-S6 immunofluorescence (z-score) (co-treatment: GDC0941 450 nM),phospho-S6 immunofluorescence (z-score) (co-treatment: lapatinib 1 uM),phospho-S6 immunofluorescence (z-score) (co-treatment: vehicle)
CNC(=C[N+](=O)[O-])NCCSCc1ccc(CN(C)C)o1 [Ranitidine (hydrochloride)] (compound 10 µM),0.47,0.54,0.29
CN(C)C(=O)CCSC(SCCC(=O)O)c1cccc(/C=C/c2ccc3ccc(Cl)cc3n2)c1 (centres undefined) [MK-571 (sodium salt)] (compound 10 µM),-0.65,0.9,1.28
CC(N)(C(=O)O)c1ccc(C(=O)O)cc1 (racemic) (compound 10 µM),0.62,0,0.84
CC(C)(C)NCC(O)COc1cccc2c1CCC(=O)N2 (centres undefined) [Carteolol (hydrochloride)] (compound 10 µM),0.64,0.45,-0.38
CN1CCC(=C2c3ccccc3CC(=O)c3sccc32)CC1 [Ketotifen (fumarate)] (compound 10 µM),0.55,-0.44,0.26
NC(N)=Nc1nc(CSCC/C(N)=N/S(N)(=O)=O)cs1 [Famotidine] (compound 10 µM),-1.24,-0.34,-0.29
COc1ccccc1OCCNCC(O)COc1cccc2[nH]c3ccccc3c12 (centres undefined) [Carvedilol] (compound 10 µM),-4.07,-4.63,-3.59
CNC(=O)[C@H]1O[C@@H](n2cnc3c(NCc4cccc(I)c4)nc(Cl)nc32)[C@H](O)[C@@H]1O (compound 10 µM),-1.27,-1.18,-2.34
CC(C)NC[C@H](O)COc1ccc(CCOCC2CC2)cc1 [Levobetaxolol (hydrochloride)] (compound 10 µM),-0.39,-0.2,-0.19
Cn1cc(C(=O)[C@@H]2CCc3[nH]cnc3C2)c2ccccc21 [Ramosetron (Hydrochloride)] (compound 10 µM),-1.27,0,-0.92
Cn1c(=O)c2c(ncn2CC(O)CO)n(C)c1=O (centres undefined) [Diphylline] (compound 10 µM),-0.54,-0.14,-0.15
Cc1noc(-c2ccc(-c3ccc(CC(=O)O)cc3)cc2)c1NC(=O)O[C@H](C)c1ccccc1 (compound 10 µM),0.62,1.57,0.63
CC(C)OC(=O)N1CCC(Oc2ncnc3c2cnn3-c2ccc(S(C)(=O)=O)cc2F)CC1 (compound 10 µM),-0.32,-0.15,-0.38
Clc1ccc(CCCOCCCN2CCCCC2)cc1 [Pitolisant (hydrochloride)] (compound 10 µM),0.75,-0.69,-0.12
CN1CCC(OC(c2ccccc2)c2ccccc2)CC1 [Diphenylpyraline (hydrochloride)] (compound 10 µM),0.68,0.42,-0.04
N=C(N)NCCC[C@@H](NC(=O)[C@@H]1CCCN1C(=O)[C@@H]1CSSCCC(=O)N[C@@H](Cc2ccc(O)cc2)C(=O)N[C@@H](Cc2ccccc2)C(=O)N[C@@H](CCC(N)=O)C(=O)N[C@@H](CC(N)=O)C(=O)N1)C(=O)NCC(N)=O [Desmopressin (Acetate)] (compound 10 µM),0.16,-0.21,-0.41
COc1cc(N)cn[n+]1-c1ccccc1 [Amezinium (methylsulfate)] (compound 10 µM),-0.21,1.19,0.03
Cc1cccn2c(=O)c(C=C(C#N)c3nc4ccccc4s3)c(Oc3ccc(F)cc3)nc12 (compound 10 µM),0.33,1.14,-0.48
CC(=O)OCC(=O)[C@@]1(O)[C@H](C)C[C@H]2[C@@H]3CCC4=CC(=O)C=C[C@]4(C)[C@@]3(F)[C@@H](O)C[C@@]21C [Dexamethasone (acetate)] (compound 10 µM),0.07,0.45,1.18
COC(=O)[C@@H]1[C@H]2C[C@H]3c4[nH]c5ccccc5c4CCN3C[C@@H]2CC[C@@H]1O [Yohimbine (Hydrochloride)] (compound 10 µM),0.62,0.56,1.59
CC(=O)N[C@H](Cc1ccc2ccccc2c1)C(=O)N[C@H](Cc1ccc(Cl)cc1)C(=O)N[C@H](Cc1cccnc1)C(=O)N[C@@H](CO)C(=O)N(C)[C@@H](Cc1ccc(O)cc1)C(=O)N[C@H](CC(N)=O)C(=O)N[C@@H](CC(C)C)C(=O)N[C@@H](CCCCNC(C)C)C(=O)N1CCC[C@H]1C(=O)N[C@H](C)C(N)=O [Abarelix] (compound 10 µM),0.77,0.65,-0.38
C[C@H](NC(=O)c1c(C(F)F)nn(C)c1Oc1cccc(C(F)(F)F)c1)c1ccc(C(=O)O)cc1 (compound 10 µM),0.32,0.46,-0.56
CCOC(=O)O[C@]1(C(=O)OCCl)CC[C@H]2[C@@H]3CCC4=CC(=O)C=C[C@]4(C)[C@H]3[C@@H](O)C[C@@]21C [Loteprednol Etabonate] (compound 10 µM),-0.86,0.31,-1.08
C[C@H](CCC(=O)O)[C@H]1CC[C@H]2[C@@H]3CC[C@@H]4C[C@H](O)CC[C@]4(C)[C@H]3C[C@H](O)[C@]12C [Deoxycholic acid] (compound 10 µM),0.02,0.6,-0.17
